Compound activity from PubChem.
TWEAK-Fn14 inh = inhibitors of TWEAK-Fn14 signaling, primary screen, luciferase reporter cells, uHTS; inhibition, % at 10 µM; TWEAK-stimulated Fn14 reporter cells, luciferase luminescence, 8 h; 360,000 compounds, 2% hits; AID 1159606, 2016; in the data active = inhibition above about 50%
EBV LMP1 NFkB = EBV LMP1-driven NF-kappaB luciferase reporter inhibitors, primary screen, cell-based, luminescence, single point | LMP1-induced NF-kappaB luciferase reporter cells | inhibition, % at 12.5 µM | 350,000 compounds, 0.69% hits | AID 504558, 2011; in the data active = inhibition above about 41%;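 note: 0% = neutral control wells and 100% = reference inhibitor control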
HSP90 refold inh = HSP90 inhibitors, primary screen, cell lysate, luminescence; Heat shock protein HSP 90 (rabbit reticulocyte lysate; luciferase refolding); 290,000 compounds, 0.91% hits; AID 1789, 2009; inhibition, % at 5.6 µM; Rabbit reticulocyte lysate, luciferase refolding luminescence, 3 h;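 active = inhibition above the screen-wide mean plus 3 SD, computed separately per campaign, cut at about 16% in these data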;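 note: 0% = DMSO wells and 100% = 60 µM geldanamycin wells; inhibitors lower the luminescence because luciferase stays unfolded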
TROY NFkB inh = inhibitors of TROY-driven NF-kB signaling, primary screen, Q293 LMP1-TROYcd cells, NF-kB luciferase, uHTS. Q293 LMP1-TROYcd NF-kB luciferase reporter, 4 h. inhibition, % at 10 µM. 360,000 compounds, 0.98% hits. AID 1347056, 2019;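 active = compounds whose plate-normalised and pattern-corrected inhibition of the luciferase reporter signal at the single screening dose is 50% or more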
HSF1 inhib = HSF1 inhibitors in luciferase reporter cells, primary screen, cell-based, NIH3T3, luminescence; NIH3T3-HGL HSE-luciferase, MG132-induced, luminescence 8 h; active compounds read low; activity change, negative = inhibition, % at 7.5 µM (by protocol); 300,000 compounds, 0.77% hits; AID 2098, 2009;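 active = more than half of replicate wells show activity change below -50%, luminescence cut by over half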;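 note: luciferase reports HSF-1 transcriptional activity via heat shock element; 0% = median of DMSO wells and -100% = zero luminescence signal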
HSF1 activator = HSF-1 activators, primary screen, NIH3T3-HGL cells, MG132 stress, luminescence, single point. NIH3T3-HGL HSF-1 luciferase reporter, 8 h; 100% = twice DMSO control signal. activation, % at 9 µM. 300,000 compounds, 1.7% hits. AID 504408, 2011;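 active = mean replicate activation of at least 50% with a set share of replicates each reaching 50%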;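 note: 0% = median of the neutral control wells and 100% = twice that signal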
Active calls of the source: *; · = no result shown; ! = a repeat was not active. Hits are enriched below; roughly 4.7% of the tested compounds scored in any of these assays.

SMILES | TWEAK-Fn14 inh | EBV LMP1 NFkB | HSP90 refold inh | TROY NFkB inh | HSF1 inhib | HSF1 activator
Clc1ccc(SCc2cn3ccsc3n2)cc1 | -31 | -27 | 0 | -7 | 73 | 111*
COc1ccc2oc(=O)c(C(C)=O)cc2c1 | 2 | -7 | -2 | -5 | 0 | 3
CC(CO)NS(=O)(=O)c1cc(Cl)ccc1F (stereo not given) | -5 | -2 | · | 4 | · | ·
COc1cccc(/C=N/Nc2nnc(C)n2N)c1O | 11 | 10 | 3 | 1 | 39 | 68*
CC(C)c1ccc(NC(=O)c2cccc(Br)c2)cc1 | -17 | -50 | 2 | -86 | 38 | 78*
O=C(COc1ccc(C(=O)c2ccc(F)cc2)cc1)Nc1cccc(S(=O)(=O)N2CCOCC2)c1 | 57* | 16 | · | 54* | · | ·
Cc1ccc(S(=O)(=O)N(C)c2ccc(C(=O)NCc3ccccn3)cc2)cc1 | 1 | 1 | -2 | -2 | 5 | 14
CCOC(=O)C1=CCN(S(=O)(=O)c2ccc(Br)cc2)C1c1ccccc1 (stereo not given) | -9 | · | · | 19 | · | ·
COc1ccc(-n2ncc3c(NCc4cccnc4)ncnc32)cc1 | 0 | -27 | -3 | -62 | 16 | 34
Cc1ccc(NC(=O)c2ccc([N+](=O)[O-])cc2Cl)nc1 | -28 | 0 | 1 | -30 | 14 | 52*
CCn1c(=O)c2c(cnn2C)c2ccccc21 | 58* | 47* | -1 | 43 | -26 | -35
CC(C)C[C@H]1COc2cccc(N3CCSCC3)c2S(=O)(=O)N1 | 6 | · | · | 2 | · | ·
CCCCN(CC)C(=S)Nc1ccc2nc(N3CCN(C)CC3)cc(C)c2c1 | 55* | 10 | 28* | 68* | -56* | -55
CC(Cc1ccccc1)C(=O)Nc1ccccc1 (stereo not given) | -12 | 3 | 4 | -22 | -65* | -71
COc1ccc(C(C)(O)c2nc(-c3ccncc3)cs2)cc1 (stereo not given) | 22 | · | · | 9 | · | ·
COc1ccc(/C=C(\C#N)c2nc3ccc(C)cc3[nH]2)cc1Oc1ccc(C(F)(F)F)cc1[N+](=O)[O-] | -46 | -21 | 4 | 35 | 13 | 36
CC1=C(C(=O)OCc2ccccc2)C(c2cccc(Cl)c2Cl)NC(=O)N1CCCCCC(=O)O (stereo not given) | -12 | -1 | 1 | 0 | 1 | -14
CN1OC[C@@H]2CN(C(=O)Nc3ccccc3)[C@H](c3ccc(N4CCCCC4)cc3)C[C@@H]21 | 11 | · | · | -2 | · | ·
COc1cc2nc(NC(=O)c3ccc(Cl)cc3)sc(=O)c2cc1OC | -35 | 5 | 1 | -11 | 8 | 57*
O=C(CNc1cccc2ccccc12)N/N=C/c1ccc([N+](=O)[O-])cc1 | 82* | -14 | 3 | -1 | 31 | 77*
CCOc1ccc(-c2nc(CSCC(=O)N3CCN(c4cccc(OC)c4)CC3)c(C)o2)cc1 | 59* | 13 | 24* | 53* | -44 | -54
COc1ccc(NC(=O)c2cccc(OS(=O)(=O)N(C)C)c2)cc1 | 0 | -22 | 3 | -32 | 34 | 54*
CC(C)COC(=O)N1CCCCC1c1cc(C(=O)NC(C)C)no1 (stereo not given) | 3 | · | · | 2 | · | ·
O=C(c1cc(C(=O)NCCc2ccccc2)c(=O)n(CCc2ccccc2)c1)c1cc(Cl)ccc1O | 66* | 5 | 1 | 14 | -8 | -2
Cc1ccccc1C(=O)N1CCN(c2ccc(NC(=O)c3ccc([N+](=O)[O-])o3)cc2)CC1 | 10 | -1 | 4 | 17 | 61 | 86*
Cc1cccc(NC(=O)c2sc3nc(-c4ccc(F)cc4)cn3c2C)n1 | 39 | -27 | 5 | 13 | -1 | -4
